Measurements: PubChem BioAssay (NCATS)
Results filed as inconclusive are left out. Values without a mark were called inactive. The source made the active and inactive calls. Calls follow the shape of the dose curve; as a rule, active = well fitted inhibition curve with a large enough effect; inconclusive = small, poorly fitted or top-dose-only effect; inactive = no such curve, though single readings can be large or run the other way.

Assay: BET inhibitor-based combinations targeting novel dependencies in MECOM-rearranged (r) AML: SET-2 cell line (AID 2202231); also: nearly all actives have a fitted effect of over 35% in size
Settings: SET-2 AML cells viability, CellTiter-Glo luminescence, 48 h; viability: stronger effect = lower value, series mostly up to about 46 µM
Description: Ecotropic viral insertion site 1 (EVI1) is located on chromosome 3q26.2 as part of the MECOM (MDS and EVI1 complex) locus. Under normal hematopoiesis, EVI1 is a regulator of hematopoietic stem cell maintenance and self-renewal and EVI1 levels decrease as the cells differentiate. In approximately 5-10% of de novo acute myeloid leukemia (AML) EVI1 is aberrantly expressed, including Chromosomal inv(3)(q21;q26.2) or t(3;3)(q21;q26.2) alterations (MECOM-r) that account for about 50% of AML with EVI1 overexpression 31. AMLs with high levels of EVI1 have a poor prognosis and an overall survival time averaging between 10-14 months. EVI1 overexpression confers resistance in leukemia cells, highlighting the need to develop new targeted therapies for EVI1 overexpressing AMLs.
Here, we performed an unbiased chemical drug screening by evaluating the single agent activity of a collection of 2,480 oncology-focused, approved and investigational drugs (NCATS Mechanism Interrogation Plates, MIPE v5.0) against a panel of seven AML cell lines. These included four MECOM-r cell-lines (AML-191, AML-194, UCSD-AML1 and HNT-34) and three non-MECOM-r AMLs (MV4-11, OCI-AML3 and SET-2). Exploiting the mechanistic redundancy built in the library, we identified target-level sensitivities in MECOM-r AML cells and relative activity as compared to other AML subtypes.
A collection of 2480 mechanistically annotated dugs (MIPE v5.0) was used to screen four 3q26.2 rearranged AML cell lines and three non-3q26.2 rearranged AML cell lines. This library purposely exploits redundancy by including multiple inhibitors of key onco-targets, while simultaneously encompassing mechanistic diversity, targeting more than 800 distinct mechanisms of action. Briefly, cells were seeded in 5 uL of growth media using a Multidrop Combi dispenser into 1536 well white polystyrene tissue culture treated plates (Corning) at a density of 500cells/well. For each cell-line, for each of the 2480 drugs in MIPE v5.0 library, an 11-point dose curve was generated via a 1536 pin-tool. Plates were incubated for 48 hr at standard incubator conditions, covered by a stainless steel gasketed lid to prevent evaporation. Cell viability was determined by luminescence based, Cell Titer Glo assay (Promega). In detail, 3 uL of Cell Titer Glo were added to each well and plates were incubated at room temperature for 15 min with a stainless-steel lid in place. Luminescence readings were taken using a Viewlux (PerkinElmer) with a 2 s exposure time per plate. Compound dose-response curves were normalized to DMSO and empty well controls on each plate. Quantitative drug activity data from dose-response curves was determined utilizing area Under the Curve (AUC) and Z-transformed AUC (Z-AUC, a mean-centering transformation applied to each individual cell-line screened).
Potency is read from the fitted curve at half-maximal effect.

Compound	viability [%]	Potency
O=C(O)CNC(=O)c1c(O)c2ccccc2n(Cc2ccccc2)c1=O	107	
CC1(C)CC(O)CC(C)(C)N1O	115	
CCOP(=O)(OCC)C(C)NC(=O)N(CCCl)N=O (stereo not given)	106	
O=C(O)CNC(=O)C1C(=O)N(C2CCCCC2)C(=O)N(C2CCCCC2)C1=O	114	
CC[C@@]1(O)C(=O)OCc2c1cc1n(c2=O)Cc2cc3ccccc3nc2-1		13.2 nM (active)
CO[C@H]1CCC(O[C@H]2C[C@H]([C@]3(C)CC[C@]4(C[C@H](O)[C@@H](C)[C@@H]([C@@H](C)/C=C(\C)C(=O)[C@H](C)C[C@H](C)C(=O)O)O4)O3)O[C@]3(O[C@@H]([C@H]4O[C@@](O)(CO)[C@H](C)C[C@@H]4C)C[C@@H]3C)[C@@H]2C)O[C@@H]1C (stereo not given in full)		1480 nM (active)
COC12C(COC(N)=O)C3=C(C(=O)C(C)=C(N)C3=O)N1CC1C2N1C (stereo not given)	107	
O=c1cccc2n1CC1CNC[C@H]2C1	119	
CC(=O)OC[C@H]1O[C@@H]([S-])[C@H](OC(C)=O)[C@@H](OC(C)=O)[C@@H]1OC(C)=O.CC[PH+](CC)CC.[Au]		1180 nM (active)
C[C@]12CCC(=O)C(O)=C1CC[C@@H]1[C@@H]2CC[C@]2(C)C(=O)CC[C@@H]12	97.8	
NN=C(N)N	108	
O=c1[nH]c2ccccc2n1CCCN1CCC(n2c(=O)[nH]c3cc(Cl)ccc32)CC1	95.9	
N#CC(O[C@@H]1O[C@H](CO[C@@H]2O[C@H](CO)[C@@H](O)[C@H](O)[C@H]2O)[C@@H](O)[C@H](O)[C@H]1O)c1ccccc1 (stereo not given in full)	93.9	
COc1cccc2c1C(=O)c1c(O)c3c(c(O)c1C2=O)C[C@@](O)(C(=O)CO)CC3OC1CC(N2CCOC(OC)C2)C(O)C(C)O1 (stereo not given in full)		3.3 nM (active)
CC(NC(C)(C)C)C(=O)c1cccc(Cl)c1 (stereo not given)	111	
COC1(CS(=O)c2ccccc2)CCN(CCc2c[nH]c3ccc(F)cc23)CC1 (stereo not given)	110	
Cn1cc(C2=C(c3cn(C4CCN(Cc5ccccn5)CC4)c4ccccc34)C(=O)NC2=O)c2ccccc21	103	
C[C@@]12OC(=O)[C@]1([C@@H](O)[C@@H]1C=CCCC1)NC(=O)[C@@H]2CCCl		26.3 nM (active)
CCN1CCN(C(=O)Cc2ccc(Nc3ncc(F)c(Nc4ccc(C(=O)Nc5ccccc5Cl)cc4)n3)cc2)CC1		5250 nM (active)
O=C1CC[C@@]2(O)[C@H]3Cc4ccc(O)c5c4[C@@]2(CCN3CC2CC2)[C@H]1O5	123	

Compound	viability [%]	Potency
CN1C(=O)COc2c(C(=O)NC3CN4CCC3CC4)cc(Cl)cc21 (stereo not given)	95.7	
CN[C@@H]1Cc2cccc3[nH]c(=O)n(c23)C1	120	
CC[C@H]1/C=C\C=C/C[C@@H](C)[C@H](O)[C@@](C)(O)C(=O)[C@@H](C)[C@H](O)[C@@H](C)C(=O)[C@@H](C)[C@H](O)[C@@H](C)/C=C\C(=O)O[C@@H]2[C@H](C)[C@H](CC1)O[C@]1(CC[C@H](C)[C@H](C[C@@H](C)O)O1)[C@H]2C		4170 nM (active)
Cc1ccccc1-n1c(Cn2ncc3c(N)ncnc32)nc2cccc(C)c2c1=O	112	
CC(C)(O)/C=C\C(=O)[C@](C)(O)[C@H]1[C@H](O)C[C@]2(C)[C@@H]3CC=C4[C@@H](C=C(O)C(=O)C4(C)C)[C@]3(C)C(=O)C[C@@]12C		1660 nM (active)
C/C1=C/C[C@@H](/C(C)=C/c2csc(C)n2)OC(=O)C[C@H](O)C(C)(C)C(=O)[C@H](C)[C@@H](O)[C@@H](C)CCC1		93.4 nM (active)
C[C@]12CC[C@H]3[C@@H](CC[C@@]45O[C@@H]4C(O)=C(C#N)C[C@]35C)[C@@H]1CC[C@@H]2O	112	
CC[C@@H](C(N)=O)N1CCCC1=O	108	
C[C@]12Cc3cn[nH]c3C[C@@H]1CC[C@@H]1[C@@H]2CC[C@@]2(C)[C@H]1CC[C@]2(C)O	57.3	
COc1cc(C)[nH]c(=O)c1CNC(=O)c1c(C)n([C@H](C)C2CCOCC2)c2ccccc12	113	
CCN1C[C@]2(OC(=O)c3ccccc3NC(C)=O)CC[C@H](OC)[C@@]34[C@H]5CC6[C@@H](OC)C[C@](O)(C(C[C@@H]23)[C@@H]14)[C@@]5(O)[C@@H]6OC	104	
O=C1C=CC[C@@H]2[C@H]3CCCN4CCC[C@@H](CN12)[C@@H]34	108	
Cc1ccccc1-n1c(Cn2cnc3c(N)ncnc32)nc2cccc(C)c2c1=O	110	
CC1=C2C[C@H]3[C@@H](CC=C4C[C@@H](O)CC[C@@]43C)[C@@H]2CC[C@]12O[C@@H]1C[C@H](C)CN[C@H]1[C@H]2C	113	
C[C@@H](C1CC[C@@]2(O)C3=CC(=O)[C@@H]4C[C@@H](O)[C@@H](O)C[C@]4(C)[C@H]3CC[C@]12C)[C@H](O)CCC(C)(C)O (stereo not given in full)	104	
CCCC[N+]1(C)[C@H]2CC(OC(=O)[C@H](CO)c3ccccc3)C[C@H]1[C@H]1O[C@H]12 (stereo not given in full)	109	
C/C(O)=C(\C#N)C(=O)Nc1cc(Br)ccc1Br	90	
CC(O)(CS(=O)(=O)c1ccc(F)cc1)C(=O)Nc1ccc(C#N)c(C(F)(F)F)c1 (stereo not given)	92.1	
Cn1c(CCCCCCC(=O)NO)nc2cc(N(CCCl)CCCl)ccc21		2630 nM (active)
CCC1(c2ccc(N)cc2)CCC(=O)NC1=O (stereo not given)	114	
